Structures are written as SMILES. The campaign covered roughly 63,000 compounds. About 1,100 (1.7%) were called active. This excerpt belongs to a sample that is enriched for actives. Measured potencies and affinities stand elsewhere. Unmarked numbers belong to inactive results.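 How the source made its calls: active means compounds whose percent cytotoxicity in the single-dose primary screen, scaled between solvent and toxic-drug controls, exceeds 50; inactive means the rest.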

A short description of the assay: cytotoxicity in KRAS-transformed pancreatic duct cells, primary screen, cell-based, fluorescence, HTS (AID 431).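 Further: 0% = DMSO solvent wells and 100% = doxorubicin-treated wells.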 The following applies: HPDE-C7K KRASV12 cells, Alamar Blue viability, 48 h; at 10 µM; hits give high values.
For the compound `COc1ccccc1C1C=C(c2ccc(C)cc2)Nc2nnnn21` (stereo unspecified), the cytotoxicity is -8.9%.

Take `CCOC(=O)N1CCN(C(=O)c2cnn3c(C(F)F)cc(-c4ccc(C)cc4)nc23)CC1`: the cytotoxicity was 4.7%.

For `Cc1nc(N2CCN(C(=O)c3ccco3)CC2)c2c3c(sc2n1)CCC3`, the cytotoxicity is 2.2%.

Consider `CCOC(=O)c1[nH]c2ccc(OCC)cc2c1NC(=O)CN1CCN(c2ccccc2)CC1`, for which the cytotoxicity was 7.4%.

On to `CCCCOc1ccc(OCCCC)c2c1NC1(N2)C(=O)N(C(C)=O)c2ccccc21`, for which the cytotoxicity is 59.6% (active).

`COc1ccc(C(=O)c2ccc(N(C)C)cc2)c(OC)c1`: the cytotoxicity was 56.3% (active).

For `CCN(CC)S(=O)(=O)c1cccc(-c2nnc(SCC(=O)NC)n2CCc2ccccc2)c1`, the cytotoxicity was -3%.

With `Cc1cccc2cc(CN(CCCO)C(=O)Nc3ccccc3Cl)c(=O)[nH]c12`, the cytotoxicity was -2.4%.

Turning to `Cc1ccc(S(=O)(=O)NC2CCOC(C)(C)C2)cc1` (stereo unspecified), the cytotoxicity is -15.4%.

On to `NC1=NC2(CCN(Cc3ccccc3)CC2)n2c(nc3ccccc32)N1`, for which the cytotoxicity was 1%.

Regarding `COc1ccc2[nH]c(C(=O)O)c(CCC(=O)O)c2c1`, the cytotoxicity is 1.5%.

For `CCOC(=O)CSC1=C(C#N)C(=O)NC2(CCCCC2)S1`, the cytotoxicity was 13.8%.

`Cc1cc(/C=N\O)c(C)n1-c1ccncc1`: the cytotoxicity was 3.4%.

Regarding `CCS(=O)(=O)CCSc1nc2ccccc2o1`, the cytotoxicity is -13.9%.

As for `COc1ccc(-c2cc(C(=O)N3CCN(c4ccccn4)CC3)c3ccccc3n2)cc1`, the cytotoxicity was 5.9%.

In the case of `CCOC(=O)c1[nH]c2c(c1C)C(=O)CC(c1ccc(F)cc1)C2` (stereo unspecified), the cytotoxicity was 58.4% (active).

Take `O=C(Nc1ccc(Oc2ccc(NC(=O)c3ccco3)c(NC(=O)c3ccco3)c2)cc1)c1ccco1`: the cytotoxicity is 29.9%.

On to `O=C(Nc1nccs1)c1nc(-c2ccccc2)n(-c2ccccc2)n1`, for which the cytotoxicity was 76.3% (active).

For the compound `O=C(COc1ccccc1)Nc1nc2ccccc2[nH]1`, the cytotoxicity was -1.5%.

Consider `OC(Cn1cncn1)c1ccc(Cl)cc1Cl` (stereo unspecified), for which the cytotoxicity was 1.1%.

As for `CCOc1ccc(-c2nc(N)nc(C)c2-c2ccc(OC)c(OC)c2)c(O)c1`, the cytotoxicity is 9.6%.

As for `O=C(NCCCN1CCN(CCCNC(=O)c2ccc3c(c2)OCO3)CC1)c1ccc2c(c1)OCO2`, the cytotoxicity is -34.5%.

For `COc1cc(/C=C/C2=NC(=O)C(C)(C)O2)ccc1O`, the cytotoxicity was 32.6%.

`O=c1cc(-c2ccccc2)[nH]c2ccccc12`: the cytotoxicity is 46.8%.

On to `Clc1ccc(-n2nnnc2Sc2ncnc3sccc23)cc1`, for which the cytotoxicity is -6.3%.

For the compound `Nc1nnc(SCc2cccnc2)s1`, the cytotoxicity was -0.3%.

For the compound `CC1CCN(c2nc(-c3ccc(F)cc3)cc(C(F)(F)F)n2)CC1`, the cytotoxicity was -19.1%.

With `CC(C)C(CC(=O)N1CCCCC1)C1CCOC(C)(C)C1` (stereo unspecified), the cytotoxicity is -5.8%.

Take `CCOC(=O)c1[nH]c(C)c(C(=O)Nc2ccc(F)cc2)c1C`: the cytotoxicity was -5.4%.

Regarding `CC1Cc2ccccc2N1S(=O)(=O)c1ccc2c(c1)n(C)c(=O)c(=O)n2C` (stereo unspecified), the cytotoxicity was 2.9%.

Regarding `Nc1nc(Cl)nc2c1ncn2[C@@H]1O[C@H](CO)[C@@H](O)[C@H]1O`, the cytotoxicity was 2.5%.

In the case of `CCCCn1nnnc1SCC(=O)Nc1ccc(C)cc1`, the cytotoxicity was -4.8%.

On to `CC(Oc1ccc(Cl)cc1)C(=O)Nc1nccs1` (stereo unspecified), for which the cytotoxicity is -6%.

For the compound `COc1cc(S(=O)(=O)N2CCC(N3CCCCC3)CC2)ccc1-n1cnnn1`, the cytotoxicity is 12.7%.

Regarding `CCCn1c(SCC(=O)c2cc(OC)ccc2OC)nc2c1c(=O)n(C)c(=O)n2C`, the cytotoxicity was 8.2%.

Take `C/C=C/Cn1c(N(C)Cc2ccccc2)nc2c1c(=O)[nH]c(=O)n2C`: the cytotoxicity is 5.8%.

For `Cc1ccc(Cn2c(=N)c(C(=O)NCc3ccco3)cc3c(=O)n4ccccc4nc32)cc1`, the cytotoxicity is -6.4%.

Take `Oc1ccccc1-c1nc(N2CCN(Cc3ccccc3)CC2)c2ccccc2n1`: the cytotoxicity was 13%.

Consider `COc1ccc(Cl)cc1NC(=O)CN1CCC(n2nnc3cc(F)ccc32)CC1`, for which the cytotoxicity was 5.7%.

As to `CC(C)CC(NC(=O)C1CCC(C)CC1)C(=O)Nc1ccccn1` (stereo unspecified), the cytotoxicity was -19.7%.

As to `CCCCOc1ccc(-c2nnn(CC(=O)NCc3ccco3)n2)cc1`, the cytotoxicity is 50.9% (active).

`O=C(COC(=O)c1ccc(Br)c(S(=O)(=O)N2CCOCC2)c1)NCC1CCCO1` (stereo unspecified): the cytotoxicity was -3.7%.

On to `CCOC(=O)c1c(C)c(C(=O)N2CCCCCC2)c(C)n1CC`, for which the cytotoxicity was -2.8%.

Turning to `COc1ccc(S(=O)(=O)n2ccnc2)c2cccnc12`, the cytotoxicity is -6.2%.

In the case of `COc1ccc(C)cc1NC(=O)CN(c1ccccc1)S(C)(=O)=O`, the cytotoxicity is -2.4%.

Turning to `CC1(C)CC(=O)c2cc(C(=O)N3CCN(CCO)CC3)c(=O)n(-c3ccc(Cl)cc3)c2C1`, the cytotoxicity was -8.4%.

For `Cc1c(NC(=O)Nc2ccc(Cl)c(Cl)c2)c(=O)n(-c2ccccc2)n1C`, the cytotoxicity is 70.7% (active).

For the compound `O=C(Nc1nnc(-c2ccccc2Cl)o1)c1cccnc1`, the cytotoxicity was 28.8%.

With `CCOC(=O)c1c(N)sn(-c2ccccc2)c1=S`, the cytotoxicity was 13.3%.

Regarding `CCc1cc(-c2[nH]ncc2-c2ccc3c(c2)OCO3)c(O)cc1O`, the cytotoxicity is 64.9% (active).

Turning to `CCOC(=O)C(C)Oc1cccc2c(=O)n(CC(=O)NCc3ccc4c(c3)OCO4)ccc12` (stereo unspecified), the cytotoxicity was 38.8%.

On to `CCCn1c(CNS(=O)(=O)c2ccc(C)cc2)nc2ccccc21`, for which the cytotoxicity is 5.2%.

As to `COc1ccc(-n2nnnc2SCC(N)=O)cc1`, the cytotoxicity was -7.1%.

On to `COC(=O)Cn1c(CN2CCN(c3ccc(F)cc3)CC2)nc2c1c(=O)n(C)c(=O)n2C`, for which the cytotoxicity was 0.6%.

Turning to `COC(=O)c1ccc(NS(=O)(=O)c2ccc(OC)cc2)cc1`, the cytotoxicity is -10.3%.

With `COc1ccc(NC(=O)N2CCCCC2)cc1`, the cytotoxicity was -3.1%.

For the compound `c1coc(-c2nc3ccccc3nc2-c2ccco2)c1`, the cytotoxicity is -6.2%.

Regarding `Cc1ccc(C(=O)CC(C(=O)O)n2ccc(C)n2)cc1` (stereo unspecified), the cytotoxicity is 4.5%.

For the compound `COc1ccc(-n2nnc3c(=O)n(CC(=O)NCC4CCCO4)cnc32)cc1` (stereo unspecified), the cytotoxicity was -5%.

Regarding `Cc1ccc(C2c3c(-c4ccccc4O)n[nH]c3C(=O)N2Cc2ccncc2)cc1` (stereo unspecified), the cytotoxicity is 8.5%.

In the case of `COc1ccc(N2CSC3=C(C#N)C(c4ccc(OC)c(OC)c4)CC(=O)N3C2)c(OC)c1` (stereo unspecified), the cytotoxicity was -12%.

For the compound `COc1ccc(-n2nnc3c(SCC(=O)NCC4CCCO4)ncnc32)cc1` (stereo unspecified), the cytotoxicity is 2.8%.

As for `COc1ccc(C(=O)C(c2ccccc2)N2CCOCC2)cc1` (stereo unspecified), the cytotoxicity is -2.4%.

Take `COc1ccc(-c2cc(C(F)(F)F)nc(SCC(=O)N3CC(C)OC(C)C3)n2)cc1OC` (stereo unspecified): the cytotoxicity is -1.3%.

Turning to `CCOC(=O)N1CCN(C(=O)c2ccc3c(c2)sc2nc(-c4ccccc4)cn23)CC1`, the cytotoxicity was 6.1%.

Regarding `CCN(CC)c1ccc(NC(=O)c2ccccc2F)cc1`, the cytotoxicity was 50.7% (active).

Turning to `Cc1cc(C)c2[nH]c(=O)c(C(c3nnnn3Cc3ccc4c(c3)OCO4)N3CCC(C)CC3)cc2c1` (stereo unspecified), the cytotoxicity was -17.3%.

With `CCCSc1nnc(NC(=O)Nc2ccc(F)cc2)s1`, the cytotoxicity is 75.2% (active).

Regarding `CCOc1ccc(N2CC(C(=O)Nc3cccc(C)c3C)CC2=O)cc1` (stereo unspecified), the cytotoxicity is 15.6%.

Regarding `c1ccc(-c2nc(N3CCN(c4ccccc4)CC3)nc(-n3ccnc3)n2)cc1`, the cytotoxicity is 30.8%.

For the compound `O=C(Oc1cccc2c(OC(=O)N3CCOCC3)cccc12)N1CCOCC1`, the cytotoxicity was 6.1%.

For the compound `O=C(CSc1nc2ccccc2c(=O)n1C1CC1)NCc1ccccc1`, the cytotoxicity was 3.5%.

For `Cc1ccc(C2CC(=O)NC(SCc3ccccc3)=C2C#N)o1` (stereo unspecified), the cytotoxicity was 9%.

Regarding `O=C(Nc1ccc(Nc2ccccc2)cc1)c1ccc(Br)o1`, the cytotoxicity is 93% (active).

Turning to `CCOC(=O)c1[nH]c2ccc(F)cc2c1N=C(C)N(CC)CC`, the cytotoxicity was -17.4%.

`CS(=O)(=O)c1ccc2nc(NC(=O)c3cccs3)sc2c1`: the cytotoxicity was 3%.

Consider `Cc1cc(=O)[nH]c(SCC(=O)N2CCN(C(c3ccccc3)c3ccccc3)CC2)n1`, for which the cytotoxicity was -3.1%.

In the case of `COCCn1nnnc1SCC(=O)N1CCCCC1`, the cytotoxicity was -12.2%.

Consider `Cc1cc2ccccc2c(=O)[nH]1`, for which the cytotoxicity is 3%.

For `C=CCn1c(C)cc(C(=O)CSc2nnc(NCc3ccccc3)s2)c1C`, the cytotoxicity was 64.7% (active).

Take `Nc1c(C(=O)NCCN2CCOCC2)c2nc3ccccc3nc2n1-c1ccc2c(c1)OCO2`: the cytotoxicity was -10.7%.

Consider `COc1ccc(C2C3=C(CC(c4ccco4)CC3=O)Nc3ccccc3N2C(C)=O)cc1` (stereo unspecified), for which the cytotoxicity is -5.9%.

Take `CCN(CC)CCN1C(=O)C(O)=C(C(=O)c2sc(C)nc2C)C1c1cccnc1` (stereo unspecified): the cytotoxicity is -8.8%.

`Cc1cccc(N2CCN(C(=O)COc3cc(=O)n(C)c4ccccc34)CC2C)c1` (stereo unspecified): the cytotoxicity is -5.4%.

In the case of `CCOc1ccc(NS(=O)(=O)c2ccc(SC)cc2)cc1`, the cytotoxicity was 8.6%.

`C/C=C/COC(=O)c1[nH]c2c(c1C)C(=O)CC(c1ccco1)C2` (stereo unspecified): the cytotoxicity is 69.1% (active).

With `O=C(Nc1cccc(Cl)c1N1CCCC1)c1ccc(Br)o1`, the cytotoxicity was 93% (active).

Take `Cn1ccnc1Sc1nnnn1-c1ccccc1`: the cytotoxicity is -9.8%.

For `CCOC(=O)N1CCN(C(=O)CCn2nc(-c3ccc(Cl)cc3)ccc2=O)CC1`, the cytotoxicity is -0.1%.

Turning to `COc1cc2ccccc2cc1C(=O)Nc1ccc(N2CCN(C)CC2)cc1`, the cytotoxicity was 65.5% (active).

In the case of `COc1nc(-c2ccccc2)cc(C(F)(F)F)n1`, the cytotoxicity is -0.7%.

Turning to `CCC(C)(C(=O)NC1CCCCC1)N(CC1CCCO1)C(=O)c1ccccn1` (stereo unspecified), the cytotoxicity is -5.6%.

For `COc1ccc(-n2nc(C(=O)NCC(=O)NCC3CCCO3)c3ccccc3c2=O)c(OC)c1` (stereo unspecified), the cytotoxicity was 0.7%.

As for `CCOC(=O)Cc1csc(NC(=O)CSc2ncnc3c2cnn3-c2ccc(OC)cc2)n1`, the cytotoxicity was 4.2%.

With `Cc1ccc(S(=O)(=O)Cn2nnnc2CN2CCCC3(CCCCC3)C2)cc1`, the cytotoxicity is 4.3%.

For the compound `CCCCNS(=O)(=O)c1ccc2nc(SCC(=O)c3ccc(C#N)cc3)[nH]c2c1`, the cytotoxicity is 10.9%.

`O=C(CCC1CCCC1)Nc1ccon1`: the cytotoxicity was -5.5%.

`Cc1cn([C@H]2C[C@H](N=[N+]=[N-])[C@@H](CO)O2)c(=O)[nH]c1=O`: the cytotoxicity is -5.9%.

As for `CCCOc1ccc(N2C(=O)C3ON(c4ccccc4)C(c4ccc(O)c(OC)c4)C3C2=O)cc1` (stereo unspecified), the cytotoxicity was 81.7% (active).

Take `Cc1nc(NC(=O)c2ccco2)sc1C(=O)Nc1ccc(Br)cc1`: the cytotoxicity was 84% (active).

For `Oc1ccccc1-c1nc(NCC2CCCO2)c2ccccc2n1` (stereo unspecified), the cytotoxicity is 50.1% (active).

(Values after PubChem BioAssay AID431 (Sanford-Burnham Center for Chemical Genomics, 2006).)
